Results: PubChem BioAssay AID2639 (National Center for Advancing Translational Sciences (NCATS), 2010)
The source made the active and inactive calls. Where a call stands in place of a potency, no number is given. Calls follow the shape of the full dose curve.

Test: Platelet Aggregation Secondary Assay for Inhibitors of Platelet Integrin alphallb-beta3
Settings: platelet-rich plasma, ADP-induced aggregation, absorbance 563 nm
Source text: NIH Molecular Libraries Probe Production Network [MLPCN] NIH Chemical Genomics Center [NCGC] MLPCN Grant: 1 R03 MH083257-01 Assay Provider: Barry Coller, Rockefeller University NCGC Assay Overview: The alphaIIbbeta3 receptor plays a vital role in hemostasis and thrombosis, where receptor deficiency causes the hemorrhagic disorder, Glanzmann thrombasthenia, and uncontrolled receptor activation causes thrombosis and blood vessel occlusion. Small molecule inhibitors of alphaIIbbeta3, tirofiban and eptifibatide, have undesirable side effects thought to arise from conformational changes in alphaIIbbeta3. These changes transiently activate the receptor to cause spontaneous platelet aggregation and thrombus formation. […] This secondary assay measures platelet aggregation (Blue et al., 2008). Platelets are induced to aggregate and aggregation is tracked by the change in absorbance over time. Inhibitors of alphaIIbbeta3 block platelet aggregation and decrease the rate of change in absorbance.
NCGC Assay Protocol Summary: Untreated 96-well polystyrene plates (Nunc, Rochester, NY) were blocked for at least 1 hour with HBMT (138 mM NaCl, 12 mM NaHCO3, 10 mM HEPES, 2.7 mM KCl, 0.4 mM NaH2PO4, 0.1% glucose, 0.35% BSA, pH 7.4). Compounds (33 uL in HBMT) and citrated platelet-rich plasma (67 uL) were added to the wells. After plates equilibrated at 37 C in the plate reader (SpectraMax; Molecular Devices, Sunnyvale, CA) for 10 minutes, aggregation was initiated by adding ADP (5 uM final concentration; Chrono-Log Corp, Havertown, PA). Absorbance (Abs) was measured at 563 nm every 10 seconds with 3 seconds of shaking between determinations for 8 minutes. Reference Blue R, Murcia M, Karan C, Jirouskova M, and Coller BS. Application of high-throughput screening to identify a novel alphaIIb-specific small- molecule inhibitor of alphaIIbbeta3-mediated platelet interaction with fibrinogen. Blood. 2008, 111(3):1248-56

Row | SMILES | outcome | Potency
1 | O=c1cc(N2CCNCC2)nc2sc(C3CC3)nn12 | inactive | –
2 | CCc1nn2c(=O)c(C)c(N3CCNCC3)nc2s1 | inactive | –
3 | CCc1nn2c(=O)cc(N3CCNCC3)nc2s1 | – | 8.4 µM (active)
4 | CCc1nn2c(=O)cc(N3CCN(C)CC3)nc2s1 | inactive | –
5 | Cc1nn2c(=O)cc(N3CCNCC3)nc2s1 | inactive | –
6 | CCc1nn2c(=O)c(F)c(N3CCNCC3)nc2s1 | – | 8.3 µM (active)
